# This is part of a sample that, as a whole, favours compounds with a hit. Of some 79,000 tested, about 15% had one in any assay. Values without a mark were called inactive. The source made the active and inactive calls. Rule as the data show it: active = growth inhibition above about 70%; inactive = the rest.
# Assay: NCI Yeast Anticancer Drug Screen. Data for the cln2 rad14 strain (AID 165);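 also: 0% = growth equal to vehicle treated cultures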
# Settings: S. cerevisiae cln2 rad14 strain, at 5.0 µM (retest, dose inferred, filed as 0.5), active compounds read high
# Outline: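 Each compound was tested on cln2 rad14 yeast. Inhibition of growth was calculated against vehicle-exposed controls.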
row,SMILES,growth inhibition
1,CN(C)C[C@H]1CC[C@@H](CN(C)C)C1=O,20%
2,CC1=C(SCCO)C(=O)c2ccccc2C1=O,-16%
3,COC(=O)CCNc1c2ccccc2nc2cccc([N+](=O)[O-])c12,99% (active)
4,COC(=O)C1=C(C)NC(C)=C(C(=O)OCCCN2CCC(c3ccccc3)(c3ccccc3)CC2)C1c1cccc([N+](=O)[O-])c1 (centres undefined),14%
5,CCOC(=O)c1cnc2c(C(F)(F)F)cccc2c1N=[N+]=[N-],45%
6,O=[N+]([O-])c1cc2no[n+]([O-])c2cc1N1CCCCC1,0%
7,COC(=O)c1ccc(NCC2=CC(=O)C=CC2=O)cc1O,36%
8,CCCCCCCCNC(=O)C1=C(C)NC(C)=C(C(=O)NCCCCCCCC)C1,42%
9,S=C(Nc1ccc(Cl)c(Cl)c1)SCc1ccc2c(c1)OCO2,5%
10,O=S(=O)(CCCl)c1ccccc1Cl,-42%
11,Nc1ccccc1CC(O)C(=O)O (centres undefined),-2%
12,CC(C)C1=CCC2C(=C1)CCC1C(C)(C(=O)O)CCCC21C (centres undefined) (tested in a mixture with another compound),9%
13,CSC(=S)Nc1cc(C)ccn1,39%
14,CC(C)c1cc(C(C)C)c(O)c(C([O-])[O-])c1.CC(C)c1cc(C(C)C)c(O)c(C([O-])[O-])c1.CC(C)c1cc(C(C)C)c(O)c(C([OH2+])[OH2+])c1.CC(C)c1cc(C(C)C)c(O)c(C([OH2+])[OH2+])c1.[Cu+2].[Cu+2].[OH3+].[OH3+],3%
15,Cc1cc(I)ccc1N,46%
16,CC(Br)C(=O)c1ccc2cc(Br)c3ccccc3c2c1 (centres undefined),-24%
17,O=C(Nc1ccccc1)OCCc1ccc(Cl)c(Cl)c1,-8%

row,SMILES,growth inhibition
1,O=Cc1cccc2ccc3ccccc3c12,-52%
2,O=[N+]([O-])CC(SCc1ccccc1)c1ccc2c(c1)OCO2 (centres undefined),15%
3,CC1(Cl)CC(O)C2(CC1Br)C1(C)OC1C1OC1(Br)C2(C)C (centres undefined),33%
4,Cc1cc(O)cc(O)c1N=Nc1ccc([N+](=O)[O-])cc1,24%
5,CCCCCCCCCCCCCC[N+](C)(CC(=O)[O-])Cc1ccccc1 (centres undefined),9%
6,CC(=O)OCc1ccc(O)c(C=O)c1,15%
7,Cc1ccc2ccc3cccc4ccc1c2c34,-3%
8,Cc1nc(-[n+]2nc(-c3ccncc3)nn2-c2ccccc2)sc1C,0%
9,CCCCCCCCCCC(=O)Cl,36%
10,COC1C=COC2(C)Oc3c(C)c(O)c4c(c3C2=O)/C(=N/C2CCC(O)OC2C)C=C(NC(=O)/C(C)=C\C(=O)C2CC2C(O)C(C)C(O)C(C)C(OC(C)=O)C1C)C4=O (centres undefined),15%
11,S=c1[nH]nc(Nc2ccc(Cl)cc2)s1,-55%
12,O=C1CSC(/C=C/c2ccccc2)N1c1ccc(-c2ccc(-n3c(-c4ccccc4)nc4ccccc4c3=O)cc2)cc1 (centres undefined),9%
13,O=C1C=CC(=O)N1c1ccc2c(c1)Cc1cc(NC(=O)C(F)(F)F)ccc1-2,10%
14,Brc1ccc(-c2cc3c(cc2C2SCCS2)OCO3)cc1,9%
15,Oc1ccc2ccccc2c1C(c1ccc(Cl)cc1)c1c(O)ccc2ccccc12,56%
16,C[CH2][Sn]([CH2]C)([O]C(=O)C(OC(C)=O)c1ccccc1)[O]C(=O)C(OC(C)=O)c1ccccc1 (centres undefined),8%
17,Cc1ccc2ccc(O)cc2c1,4%
